# In PubChem BioAssay AID1159569 (Broad Institute, 2015):
# Results with a measured potency or affinity are listed apart. Records with an inconclusive call do not appear. Active and inactive are the calls of the source. No rule for the calls is given here.
# Assay: HepG2 cell cytotoxicity, dose response, cytotoxicity control, plate reader, dry powder samples (AID 1159569)
compound,measurement,value
OC[C@H]1Nc2ccc(C#Cc3cccnc3)cc2[C@H]2NCC[C@H]21,outcome,inactive
